High-throughput results as filed in PubChem BioAssay.
An excerpt weighted towards active compounds, which were near 3.6% of everything screened.
mHTT CaM bind: mutant huntingtin-calmodulin interaction inhibitors – biochemical, AlphaScreen, primary screen. inhibition, % at 15 µM. AlphaScreen His-mHTT/GST-CaM binding, luminescence. P42858. 190,000 compounds, 3.6% hits;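 also: 0% = both proteins with DMSO and 100% = one protein alone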
Pf apPOL inh: Pf-apPOL inhibitors, biochemical, fluorescence. Plasmodium falciparum apicoplast DNA polymerase (apPOL). Recombinant Pf-apPOL, molecular beacon fluorescence, 1.5 h. inhibition, % at 10 µM. 210,000 compounds, 0.25% hits. AID 1794808, 2022
Starred values were filed as active, the others as inactive; i = inactive; / = no result shown. Rule as the data show it: active = inhibition above about 50%; inactive = the rest.

SMILES	mHTT CaM bind	Pf apPOL inh
O=C(c1ccc(Cl)cc1)N1N=C(c2ccccc2)CC1(O)C(F)(F)F (stereo not drawn)	54*	-10
O=C(Nc1ccc(F)cc1F)c1cccc(Oc2ncccn2)c1	-20	1
CCn1ccc2sc(C)c(C(=O)N3CCN(c4ccc(F)cc4)CC3)c2c1=O	55*	-3
COc1ccccc1NC(=O)CN1CCC2(CC1)N=C(c1cccc(Cl)c1)C(=O)N2	97*	2
COc1cc(-c2nc(N3CCCC(C)C3)c3ccccc3n2)cc(OC)c1OC (stereo not drawn)	-5	-2
Cc1ccc(F)c(NC(=O)c2cccnc2N(C)C)c1	1	0
O=C(O)c1cc(N2C(=O)/C(=C/c3ccc(Cl)cc3)C=C2c2ccccc2)ccc1O	74*	-3
Cc1cc2ccccc2n1CCNS(=O)(=O)c1ccc(Br)cc1	36	-1
Cc1ccc(C(=O)Nc2c3c(nn2C(C)(C)C)CSC3)cc1	-10	-2
COc1ccccc1Nc1ncc2c(n1)CCN(Cc1ccc(F)cc1)C2	-8	36
C1=CC2c3cccc4c3N(CC2C1)CC1CC=CC41 (stereo not drawn)	40	/
CN(C)c1ccc(C(CNC(=O)c2ccccc2[N+](=O)[O-])N2CCc3ccccc3C2)cc1 (stereo not drawn)	66*	-5
COc1ccc(CNC(=O)c2cccn3c(=O)c4ccc(Cl)cc4nc23)cc1	12	-6
CCCn1c(-c2ccc(S(=O)(=O)N3CCOCC3)cc2)csc1=Nc1ccccc1	18	-8
COc1ccccc1C(=O)Nc1cc(Br)cc2cccnc12	19	9
O=C(Nc1ccc(Br)cc1)c1cccc(S(=O)(=O)NCc2ccco2)c1	5	-2
CCc1csc2nc(C)c(NC(=O)C3CCCCC3)c(=O)n12	-4	0
CCOc1ccc(-n2ccn3cc(-c4ccc(F)cc4)nc3c2=O)cc1	-4	-1
COc1ccc(-c2cc(OC)c3c(C)oc(C)c3c(=O)c2)cc1	54*	7
CCN1CC=C2C(C#N)=C(N)C(C#N)(C#N)C(c3cccs3)C2C1 (stereo not drawn)	14	33
COCCNC(=O)NCCC1CCN(S(=O)(=O)c2ccc(C)cc2)CC1	55*	3
O=C(NCc1cscn1)C1CCN(S(=O)(=O)c2cccc(Cl)c2)CC1	-9	6
CC1CCN(C(=O)C2=CN(c3ccc(Cl)cc3)c3ccccc3S2(=O)=O)CC1	1	-1
COc1ccc(C(=O)Nc2cc(-c3nc4ccccc4s3)ccc2C)cc1[N+](=O)[O-]	4	-1
COc1cc(OC)c2ccc(=O)oc2c1C(CCN1CCOCC1)c1ccc(N(C)C)cc1 (stereo not drawn)	47	-8
SMILES	mHTT CaM bind	Pf apPOL inh
Cc1ccc(Nc2nccc(C3CCCN(C(=O)c4ccco4)C3)n2)cc1 (stereo not drawn)	87*	-5
Cc1ccc(C(=O)Nc2c3c(nn2C(C)(C)C)CSC3)cc1[N+](=O)[O-]	29	4
CC1=NN(c2ccccc2)C(=O)/C1=C/c1ccccc1F	32	-4
Cc1ccccc1NC(=O)NCC1(O)CCCC1	-15	-3
CCOc1ccc(NC(=O)C2CCCN(C(=O)c3ccccc3F)C2)cc1 (stereo not drawn)	30	-39
CC(C)CN1CCN(C(=O)c2cc3cn(C(C)C)cc3s2)CC1	15	-8
COc1ccc2cc(C(=O)NC(C)=O)c(=Nc3ccc(C#N)cc3)oc2c1	0	65*
COc1ccc(N2CCN(C(=O)c3ccnc(-c4cccs4)c3)CC2)cc1	50*	-2
COc1ccccc1NC(=O)c1cccc(N2CCNC(c3ccccc3)C2)n1 (stereo not drawn)	72*	-9
Nc1sc(SCC(=O)Nc2ccc3c(c2)OCO3)nc1-c1ccccc1	78*	1
CC(=O)c1ccc(C(=O)Nc2cccc(-c3nc4ccccc4[nH]3)c2)cc1	27	0
O=C(c1ccco1)N1CCC(CCOCc2cccc(F)c2)CC1	20	-2
CC(C)N1CC2=C(OC(N)=C(C#N)C2c2cccs2)/C(=C/c2cccs2)C1 (stereo not drawn)	66*	/
O=C(Nc1ccccc1F)C1CC(=O)N(c2ccc(Br)cc2)C1 (stereo not drawn)	2	0
CCC(=O)N(C)CC(=O)N1N=C(c2ccc(C)c(C)c2)CC1c1ccc(F)cc1 (stereo not drawn)	72*	-6
O=S(=O)(c1ccccc1F)N1CCC(c2noc(-c3ccc(Cl)cc3)n2)CC1	-4	-9
OC(COCC12CC3CC(CC(C3)C1)C2)CN1CCN(c2ccccc2)CC1 (stereo not drawn)	57*	1
COc1ccc(CN2CCc3nc(N4CCN(c5ncccn5)CC4)ncc3C2)c(OC)c1	100*	-1
CCCc1ccc(S(=O)(=O)NCCC2CCN(C(=O)Nc3cccc(C)c3)CC2)cc1	-6	8
COc1cc(-c2csc(C)n2)ccc1O	-4	0
CC1Cc2cc(/C=C3/N=C(c4cccc(F)c4)OC3=O)ccc2O1 (stereo not drawn)	11	-5
Cc1ccc(NC(=O)Cn2c(-c3ccccc3F)nc3ccccc3c2=O)cc1Cl	12	-1
O=C1C(=Cc2ccco2)Oc2c1ccc1c2CN(Cc2ccc3c(c2)OCO3)CO1	48	-7
CCOc1ccccc1NC(=O)c1c(NCc2cccnc2)sc2c1CCC(C)C2 (stereo not drawn)	25	-18
COc1cc(/C=C2/SC(c3ccc(C)cc3)=NC2=O)cc(OC)c1O	42	5
SMILES	mHTT CaM bind	Pf apPOL inh
CC(C)(C)n1nc2c(c1NC(=O)/C=C/c1ccccc1)CSC2	98*	3
Cc1nc(C)c(Cc2c(F)cccc2Cl)c(N2CCN(S(C)(=O)=O)CC2)n1	7	-5
O=C(c1ccc(OCC2CCCN(C(=O)C3CCCCC3)C2)cc1)N1CCCCC1 (stereo not drawn)	16	-5
O=c1[nH]c2ccc(Cl)cc2c(-c2ccccc2)c1[N+](=O)[O-]	17	-2
O=C(Cn1cnc([N+](=O)[O-])n1)Nc1cc(Oc2ccc(F)cc2)cc([N+](=O)[O-])c1	29	0
O=C(ON=Cc1c(F)cccc1Cl)c1ccc(Oc2ccc(Cl)cc2)c([N+](=O)[O-])c1	/	-6
Cc1ccc(C(=O)N(C)C(C)C)c(C2CCN(C(=O)c3c(F)cccc3F)CC2)n1	-2	-3
Cc1ccc(-c2cncc(C(=O)N3CCOCC3)c2)cc1	0	-2
CSc1nnc2c(n1)OC(c1cc3c(cc1Cl)OCO3)N(C(C)=O)c1ccccc1-2 (stereo not drawn)	78*	-13
Cc1ccccc1CN1C(=O)C(=O)c2cc(Cl)ccc21	51*	-5
CN1C(=O)C2CCCCN2c2ccc(C(=O)N3CCc4ccccc4C3)cc21 (stereo not drawn)	40	-2
O=C(O/N=C1\CCCc2c1sc1nc3n(c(=O)c21)CCCCC3)c1ccc([N+](=O)[O-])cc1	i	2
COc1ccc(OC)c(/C=C(\C#N)c2nc3ccc(C)cc3[nH]2)c1	-21	2
Cc1ccc(C(C)(C)C)c(OCC(=O)O)c1	3	-3
Oc1ccc2ccccc2c1N=Nc1ccccc1	84*	/
Cc1ccc2c(c1)N(C(=O)Nc1cccc(C)c1C)CC(C)O2 (stereo not drawn)	4	-6
O=C1CCCC(O)=C1C(C#Cc1ccccc1)C1=C(O)CCCC1=O	87*	-2
